According to PubChem BioAssay:
For some assays here: Results with a measured potency or affinity are listed apart. Active and inactive are the calls of the source. Unless noted, how the calls were made is not given here.

What was measured:
[1] = antimalarial activity against Dd2 strain (AID 2302;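 active means growth inhibition above 50% at the single 2 µM test dose, taken to imply half-maximal potency below 2 µM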;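 further: 0% = DMSO untreated growth and 100% = chloroquine plus artemisinin killed control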); conditions: P. falciparum Dd2 in RBCs, LDH growth readout, 72 h; at 2 µM; stronger effect = higher value
[2] = human hepatoma cell viability loss – ATP luminescence, cytotoxicity control for P. falciparum antimalarial project, primary screen (AID 2303;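 active means inhibition above 50%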;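 further: 0% = DMSO wells and 100% = digitonin-killed cells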); conditions: HepG2 viability, 24-48 h, at 10 µM, stronger effect = higher value
[3] = biological target: L-lactate dehydrogenase (Plasmodium falciparum (isolate CDC / Honduras)) (UniProt Q27743); experiment: PfLDH activity inhibition – cell lysate, 3D7 strain, counter-screen for P. falciparum growth inhibition project (AID 2304);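 further: 0% = vehicle and 100% = reference inhibitor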; conditions: P. falciparum 3D7 crude extract, LDH APAD/NBT absorbance; at 2 µM; stronger effect = higher value
L-lactate dehydrogenase (Plasmodium falciparum (isolate CDC / Honduras)), sequence (Q27743 whole entry, looked up): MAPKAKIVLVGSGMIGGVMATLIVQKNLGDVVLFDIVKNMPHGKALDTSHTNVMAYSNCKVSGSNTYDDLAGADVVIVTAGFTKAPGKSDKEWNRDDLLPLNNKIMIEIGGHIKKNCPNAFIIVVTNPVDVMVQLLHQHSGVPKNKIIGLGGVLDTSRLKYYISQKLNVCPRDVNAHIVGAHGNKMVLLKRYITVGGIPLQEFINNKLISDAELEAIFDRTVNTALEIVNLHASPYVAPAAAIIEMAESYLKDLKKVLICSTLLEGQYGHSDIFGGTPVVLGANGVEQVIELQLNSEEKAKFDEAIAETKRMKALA

[4] = inhibition of 3D7 malaria parasite growth – strain 3D7 (AID 2306);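 further: 0% = DMSO wells and 100% = chloroquine plus artemisinin control wells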; conditions: P. falciparum 3D7 erythrocytic growth, LDH absorbance, 72 h; at 2 µM; stronger effect = higher value
[5] = biological target: Plasmodium falciparum protein kinase 6 (PK6, PF3D7_1337100) (UniProt Q8IDW1); experiment: PfPK6 kinase inhibitors, biochemical, TCAMS library (AID 1159586); conditions: recombinant PfPK6, Kinase-Glo ATP depletion luminescence
Plasmodium falciparum protein kinase 6 (PK6, PF3D7_1337100), sequence (Q8IDW1 1-305): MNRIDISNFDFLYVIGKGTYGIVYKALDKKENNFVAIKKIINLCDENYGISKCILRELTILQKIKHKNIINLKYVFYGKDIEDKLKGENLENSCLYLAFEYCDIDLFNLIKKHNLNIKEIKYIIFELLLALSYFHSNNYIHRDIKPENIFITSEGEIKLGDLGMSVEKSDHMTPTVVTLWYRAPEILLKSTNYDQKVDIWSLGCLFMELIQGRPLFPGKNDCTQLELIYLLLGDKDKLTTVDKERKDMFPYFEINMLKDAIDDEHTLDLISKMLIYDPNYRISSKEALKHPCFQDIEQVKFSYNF

[6] = biological target: Protein kinase 7 (PK7), Plasmodium falciparum 3D7 (PF3D7_0213400) (UniProt Q7YTF7); experiment: inhibition of Plasmodium PK7 catalytic activity – biochemical, TCAMS antimalarial set, Kinase-Glo luminescence (AID 1159587); conditions: recombinant PfPK7, Kinase-Glo ATP depletion luminescence
Protein kinase 7 (PK7), Plasmodium falciparum 3D7 (PF3D7_0213400), sequence (Q7YTF7 1-343): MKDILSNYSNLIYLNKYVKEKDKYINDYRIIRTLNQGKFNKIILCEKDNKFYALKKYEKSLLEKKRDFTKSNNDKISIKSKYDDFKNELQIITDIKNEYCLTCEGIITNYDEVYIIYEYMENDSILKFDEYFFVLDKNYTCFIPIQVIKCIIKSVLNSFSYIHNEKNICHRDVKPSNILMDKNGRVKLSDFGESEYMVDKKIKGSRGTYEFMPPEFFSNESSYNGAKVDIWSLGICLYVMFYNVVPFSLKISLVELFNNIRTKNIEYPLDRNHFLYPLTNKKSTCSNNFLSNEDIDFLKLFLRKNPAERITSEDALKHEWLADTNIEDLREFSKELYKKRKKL

[7] = biological target: Calcium-dependent protein kinase 4 (Plasmodium falciparum (isolate 3D7)) (UniProt Q8IBS5); experiment: PfCDPK4 kinase inhibitors, biochemical, TCAMS library (AID 1159588; cut-off not given, nearly all actives have IC50 up to about 0.91 µM); conditions: recombinant PfCDPK4, Kinase-Glo ATP depletion luminescence
Calcium-dependent protein kinase 4 (Plasmodium falciparum (isolate 3D7)), sequence (Q8IBS5 whole entry, looked up): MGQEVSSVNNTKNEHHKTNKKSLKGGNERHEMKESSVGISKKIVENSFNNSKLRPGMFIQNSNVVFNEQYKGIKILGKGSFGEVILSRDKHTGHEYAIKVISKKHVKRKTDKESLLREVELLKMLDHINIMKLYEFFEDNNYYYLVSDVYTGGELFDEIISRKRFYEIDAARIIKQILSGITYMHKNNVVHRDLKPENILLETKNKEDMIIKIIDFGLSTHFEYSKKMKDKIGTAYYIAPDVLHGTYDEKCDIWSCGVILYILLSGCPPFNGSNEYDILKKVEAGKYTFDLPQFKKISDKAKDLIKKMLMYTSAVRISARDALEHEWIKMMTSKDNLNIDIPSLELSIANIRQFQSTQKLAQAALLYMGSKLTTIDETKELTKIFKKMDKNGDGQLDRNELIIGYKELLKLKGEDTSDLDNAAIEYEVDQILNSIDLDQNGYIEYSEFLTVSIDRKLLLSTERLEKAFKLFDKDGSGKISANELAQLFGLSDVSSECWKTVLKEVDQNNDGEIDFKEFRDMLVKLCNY

COc1ccc(-c2cnc3ccc(N4CCCC4)nn23)cc1OC
active: growth inhibition [1] 98% | growth inhibition [4] 98%
inactive: inhibition [2] 40% | inhibition [3] 0% | outcome [5] | outcome [6] | outcome [7]

CS(=O)(=O)Nc1cccc(-c2cnc3[nH]cc(-c4ccc(CN)cc4)c3c2)c1
inactive: inhibition [2] 27% | inhibition [3] 2% | outcome [5] | outcome [6] | outcome [7]
active: growth inhibition [1] 95% | growth inhibition [4] 98%

CS(=O)(=O)Nc1cccc(-c2cnc3[nH]cc(-c4cccc(CN)c4)c3c2)c1
inactive: inhibition [2] 25% | inhibition [3] -2% | outcome [5] | outcome [6] | outcome [7]
active: growth inhibition [1] 82% | growth inhibition [4] 96%

Cc1ccc(Nc2nccc(Nc3ccc4c(c3)nc(Nc3cc(C(C)(C)C)on3)n4C)n2)cc1S(C)(=O)=O
active: growth inhibition [1] 99% | growth inhibition [4] 100%
inactive: inhibition [2] 30% | inhibition [3] -5% | outcome [5] | outcome [6] | outcome [7]

COc1ccc(CNCC(C)(C)c2nc(-c3ccc(Cl)c(O)c3)c(-c3ccncc3)[nH]2)cc1
active: growth inhibition [1] 99% | inhibition [2] 76% | growth inhibition [4] 101%
inactive: inhibition [3] 1% | outcome [5] | outcome [6] | outcome [7]

CC(C)(CNCc1ccc(C(F)(F)F)cc1)c1nc(-c2ccc(Cl)c(O)c2)c(-c2ccnc(N)n2)[nH]1
active: growth inhibition [4] 101%
inactive: growth inhibition [1] 37% | inhibition [2] 32% | inhibition [3] -2% | outcome [5] | outcome [6] | outcome [7]

CC(C)(CNC(=O)[C@H]1CCCCN1)c1nc(-c2ccc(Cl)c(O)c2)c(-c2ccncc2)[nH]1
active: growth inhibition [1] 98% | growth inhibition [4] 98%
inactive: inhibition [2] 6% | inhibition [3] -3% | outcome [5] | outcome [6] | outcome [7]

CCn1c(-c2nonc2N)nc2c(-c3ccccc3)ncc(OCCCNCCCN3CCOCC3)c21
active: growth inhibition [1] 91% | growth inhibition [4] 100%
inactive: inhibition [2] 28% | inhibition [3] -7% | outcome [5] | outcome [6]

CC(c1cccc(Nc2nccc(-c3c(-c4cccc(NC(=O)c5c(F)cccc5F)c4)nn4ccccc34)n2)c1)S(C)(=O)=O (stereo not given)
inactive: inhibition [3] -6% | outcome [5] | outcome [6]
active: growth inhibition [1] 99% | inhibition [2] 76% | growth inhibition [4] 98%

Fc1cc(Cl)ccc1Nc1ccnc2cc(-c3ccc(CNCCN4CCOCC4)o3)ccc12
active: growth inhibition [1] 100% | growth inhibition [4] 101%
inactive: inhibition [2] 13% | inhibition [3] -2% | outcome [5] | outcome [6] | outcome [7]

O=C(Nc1c(F)cccc1F)c1cccc(-c2nn3ccccc3c2-c2ccnc(Nc3cccc(-c4cnco4)c3)n2)c1
inactive: inhibition [3] -6% | outcome [5] | outcome [6]
active: growth inhibition [1] 94% | inhibition [2] 96% | growth inhibition [4] 95%

CCn1c(-c2nonc2N)nc2c(-c3cccc(NC(=O)Nc4ccccc4OC)c3)ncc(OCCCN)c21
active: growth inhibition [1] 58% | inhibition [2] 84% | growth inhibition [4] 92%
inactive: inhibition [3] -2% | outcome [5] | outcome [6]

Cc1csc(-c2ncc(OC[C@@H](N)Cc3ccccc3)cc2-c2ccc3n[nH]c(C)c3c2)c1
active: growth inhibition [4] 98%
inactive: growth inhibition [1] 35% | inhibition [2] 48% | inhibition [3] 4% | outcome [5] | outcome [6]

CS(=O)(=O)Cc1ccc(Nc2nccc(N3CCCc4cc(NC(=O)Nc5cccc(C(F)(F)F)c5)ccc43)n2)cc1
active: growth inhibition [1] 99% | growth inhibition [4] 102%
inactive: inhibition [2] 46% | inhibition [3] -4% | outcome [6] | outcome [7]

Cc1cccc(Nc2nc(N[C@@H]3CCCNC3)nc3cc[nH]c(=O)c23)c1
inactive: inhibition [3] 1% | outcome [5] | outcome [6]
active: growth inhibition [1] 98% | inhibition [2] 55% | growth inhibition [4] 99%

NC[C@H](CC1CCCCC1)NC(=O)c1ccc(-c2ccnc3[nH]ccc23)s1
inactive: growth inhibition [1] 4% | inhibition [2] 39% | inhibition [3] 5% | outcome [5] | outcome [6]
active: growth inhibition [4] 98%

COc1ccc(Nc2ncc(OC)c(Nc3ccccc3C(N)=O)n2)cc1N1CCN(C)CC1
inactive: inhibition [3] 0% | outcome [6] | outcome [7]
active: growth inhibition [1] 96% | inhibition [2] 63% | growth inhibition [4] 100%

NCC(NC(=O)c1ccc(-c2c[nH]c3ncccc23)s1)c1ccccc1 (stereo not given)
active: growth inhibition [1] 87% | inhibition [2] 52% | growth inhibition [4] 95%
inactive: inhibition [3] 0% | outcome [5] | outcome [6]

NCCNC(=O)c1ccc(-c2cnc3[nH]cc(-c4ccc(C(N)=O)cc4)c3c2)cc1
inactive: inhibition [2] 2% | inhibition [3] -2% | outcome [6] | outcome [7]
active: growth inhibition [1] 98% | growth inhibition [4] 99%

O=c1[nH]ccc2nc(N[C@@H]3CCNC3)nc(Nc3cc(Cl)cc(Cl)c3)c12
inactive: inhibition [3] -2% | outcome [5] | outcome [6]
active: growth inhibition [1] 99% | inhibition [2] 99% | growth inhibition [4] 101%

COc1ccc(Nc2ncc(Cl)c(Nc3cccnc3C(N)=O)n2)cc1N1CCN(C)CC1
inactive: inhibition [3] 6% | outcome [6] | outcome [7]
active: growth inhibition [1] 97% | inhibition [2] 77% | growth inhibition [4] 95%

COCCOc1ccc(Nc2nccc(-c3c(-c4cccc(NC(=O)c5c(F)cccc5F)c4)nn4ccccc34)n2)cc1Cl
active: growth inhibition [1] 97% | inhibition [2] 53% | growth inhibition [4] 99%
inactive: inhibition [3] 4% | outcome [5] | outcome [6]
